Over roughly 3,600 compounds, “viability index relative to DMSO control” has its median near 0.81; the lowest 2% begin near 0.13. The full list was thinned out, with the lowest values kept by preference.
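Also: Saponin-lysis sexual stage assay in serum-free medium: MitoTracker Red CMXRos staining plus saponin, high-content imaging, particle count per well divided by plate mean of DMSO wells.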

The subject of this assay is Plasmodium falciparum NF54 stage V gametocytes. The assay is described as follows: viability index relative to DMSO control (fraction); higher = less gametocyte killing. The conditions noted are these: 1.25 µM, incubation time: 72 h.
Take `Cc1ccnc(Nc2nc(-c3ccc(Cl)cc3)cs2)c1`: the viability index was determined as 0.938. Take `CCC(C)(C)c1ccc(Oc2ccc(NC(=O)c3ccc([N+](=O)[O-])o3)cc2)cc1`: the viability index turned out to be 0.362. `O=C(Nc1ccc(-c2nc3ccc(NC(=O)c4ccc(Br)o4)cc3[nH]2)cc1)c1ccc(Br)o1` registered a viability index of 1.1.

In the case of `CC(=O)N(C1=C(N2CCCC2)C(=O)c2ccccc2C1=O)c1ccc(F)c(F)c1`, the viability index came to 0.743. To `Cc1cc(C)nc(Nc2nc(C)c3cc(C)c(C)cc3n2)n1` belongs 0.196; to `C=CCCC(=O)N1CCC(C(=O)Nc2ccc(-c3nc4ccccc4o3)cc2)CC1`, 0.846. In turn, `CCC(=O)N(C1=C(NC)C(=O)c2ccccc2C1=O)C(C)C` displayed a viability index of 0.601.

As for `CNC1=C(N(Cc2ccc(Cl)c(Cl)c2)C(C)=O)C(=O)c2ccccc2C1=O`, the viability index was determined as 0. As to `O=C(CN1CCN(C(=O)c2ccco2)CC1)Nc1cc(C(F)(F)F)ccc1Cl`, the viability index worked out at 1.11. For `CC(=O)N(C1=C(N(C)C)C(=O)c2ccccc2C1=O)c1cccc(F)c1`, the viability index stood at 0.0612. As to `CCN(C(C)=O)C1=C(N2CCOCC2)C(=O)c2ccccc2C1=O`, the viability index stood at 0.538. Compound `O=C(Nc1ccc(-c2nc3ccccc3[nH]2)cc1)c1ccc(-c2cccc([N+](=O)[O-])c2)o1` came in with a viability index of 0.751. Next, `CCN(CC)c1ccc(C=NNC(=O)c2ccc(Nc3nc(-c4ccccc4)cs3)cc2)c(O)c1`: 0.675; `CC1(C)Cc2c(sc(NC(=O)CCl)c2C#N)CO1`: 0.556. `CCOc1ccc2[nH]c(=O)c(CN(CCCN3CCOCC3)C(=S)NCCCN(CC)CC)cc2c1`: the viability index was found to be 0.814. Take `CCCc1ccc(C(=O)NC(=O)c2ccccc2O)cc1`: the viability index amounted to 1.05. On to `CCN(CC)S(=O)(=O)c1cc(C(=O)O)ccc1Cl`, for which the viability index worked out at 0.971. Take `CC(=NNC(N)=S)C(C)=NNC(N)=S`: the viability index worked out at 0.27. For `Cc1cc(C)n(-c2ncc(-c3ccc([N+](=O)[O-])cc3)cn2)n1`, the viability index was 1.02. To `O=[N+]([O-])c1cc(C(F)(F)F)cc([N+](=O)[O-])c1Sc1cccc2cccnc12` belongs 0.0789. As for `c1ccc2nc3c(nnc4ccccc43)nc2c1`, the viability index turned out to be 0.092. Compound `O=[N+]([O-])c1ccc(N2CCN(C(=S)Nc3ccccc3)CC2)cc1` showed a viability index of 0.967. In turn, `CCOC(=O)c1c(NC(=O)Cc2ccc([N+](=O)[O-])cc2)sc2c1CCCC2` registered a viability index of 1.02. In the case of `CN(C)c1ccc(C=C2SC(=Nc3ccc(O)cc3)NC2=O)cc1`, the viability index is 0.727.

The compound `O=C(c1cc2n(n1)C(C(F)(F)F)CC(c1ccc3c(c1)OCO3)N2)N1CCN(C(c2ccccc2)c2ccccc2)CC1` (stereo unspecified) returned a viability index of 0.682. To `CC(NCCCN(C)C)c1cc(C(C)(C)C)cc2c1CCC2(C)C` (stereo unspecified) belongs 0.283; to `COc1cnc(-c2ccccn2)nc1N1CCCC1`, 0.0429; to `CCN1CCN(c2cc(C)c3cc(NC(=O)c4cncc(Br)c4)ccc3n2)CC1`, 0.801.

Turning to `CC(C)=CCCC(C)=CCCC(C)NCCN1CCNCC1` (stereo unspecified), the viability index came out at 0.135. `COc1cc(C(c2c(C)n(C)n(-c3ccccc3)c2=O)c2c(C)n(C)n(-c3ccccc3)c2=O)cc(Cl)c1OCc1ccccc1` returned a viability index of 0.699. Next, `O=C1C(Nc2ccc(O)cc2)=CC(=NS(=O)(=O)c2cccs2)c2ccccc21`: 0.306. Turning to `COc1ccc(-c2cnnc(NN=Cc3ccc([N+](=O)[O-])o3)n2)cc1`, the viability index is 0.0154. `Cn1c(SCc2cccc([N+](=O)[O-])c2)nc2c(c1=O)SCC2`: the viability index turned out to be 0.818. Turning to `CCOC(=O)c1c(Cl)nnc(-c2ccccc2)c1-c1ccccc1`, the viability index is 0.

`O=C(Nc1ccccc1C(=O)O)c1cccc(NC(=O)c2ccco2)c1` yielded a viability index of 0.73.

For the compound `O=C(Nc1cc(Cl)cc(Cl)c1)Nc1cccc(C(F)(F)F)c1`, the viability index was found to be 1.06. With `Cn1c(=O)c(Cl)c2c3c(c(Cl)ccc31)C(=O)c1ccccc1-2`, the viability index was found to be 0.0761. `CC(C)CN1C(=O)c2ccccc2C(C(=O)Nc2ccc(F)c(Cl)c2)C1c1cccs1` (stereo unspecified): the viability index is 0.237.

Consider `CCOc1cc([N+](=O)[O-])cc(C=Nc2cccc(NC(=O)c3ccco3)c2)c1O`, for which the viability index came out at 0.989. Compound `O=[N+]([O-])c1cc(Br)c(Nc2ccccc2)c([N+](=O)[O-])c1` gave a viability index of 0.0522. In turn, `CC(C)c1nc(N2CCN(C(=S)NCc3ccccc3)CC2)c(C#N)c2c1COC(C)(C)C2` showed a viability index of 0.0888. Next, `CCCCNC(=O)c1nn(-c2ccc(OC)cc2)c(=O)c2ccccc12`: 0.946; `COc1cc(C=C(C#N)c2nc3ccccc3[nH]2)ccc1OCc1ccccc1Cl`: 0.678. `COc1ccc(Nc2nc(N3CCCC3)c3ccccc3n2)cc1` came in with a viability index of 0.74. To `N=c1n(CCN2CCCCC2)c2ccccc2n1CC(O)COc1ccc(Cl)cc1` (stereo unspecified) belongs 0.746; to `O=[N+]([O-])c1ccc(-c2ccc(C=NNc3nc(Nc4ccccc4)nc(Nc4ccccc4)n3)o2)cc1`, 0.626. The compound `O=C(Nc1ccc2nc3n(c(=O)c2c1)CCCCC3)C(=O)N1CCN(c2cccc(Cl)c2)CC1` yielded a viability index of 0.432. Next, `CCCn1nc(Oc2nc(NCC)cc(OC)n2)ccc1=O`: 0.859. `COc1ccc(C2c3[nH]c4ccccc4c3C[C@H]3C(=O)N(CCC(C)C)CC(=O)N23)cc1` (stereo partly specified) yielded a viability index of 0.803. As to `c1ccc2c(c1)[nH]c1c(NCCN3CCCCC3)ncnc12`, the viability index turned out to be 1.09.

`O=C(CNCCc1ccccc1)NC(c1ccccc1)c1ccccc1` yielded a viability index of 0.761. As to `CCc1ccc2c(c1)C1(NN=C(c3ccc(C)cc3)S1)C(=O)N2` (stereo unspecified), the viability index is 0.127. Next, `S=C(NN=Cc1ccccn1)NC1CC2C=CC1C2` (stereo unspecified): 0.0456; `CC(=O)N(C1=C(N(C)C)C(=O)c2ccccc2C1=O)c1cc(C)cc(C)c1`: 0.0811. `C(=NNc1nc2ccccc2[nH]1)c1c[nH]c2ccccc12`: the viability index came to 0.558. Consider `CCCC(=O)N1CCN(c2nc(Cc3ccccc3)c3c(c2C#N)CC(C)(C)OC3)CC1`, for which the viability index is 0.568. Next, `CCOC(=O)c1c(-c2ccccc2)oc2c1C(=O)c1ccccc1C2=O`: 0.461; `Cc1c2ccccc2cc(Cc2ccccc2)[n+]1C`: 0.76. Consider `S=C(NN=CC=NNC(=S)Nc1ccccc1)Nc1ccccc1`, for which the viability index turned out to be 0.104. As to `COc1ccc(Nc2nc(NN=Cc3cccc([N+](=O)[O-])c3OC)nc(Nc3ccc([N+](=O)[O-])cc3)n2)cc1`, the viability index turned out to be 0.469. Regarding `CC(NC(=O)C(=O)N1CCCCC1)C(c1cccs1)N1CCOCC1` (stereo unspecified), the viability index was 0.787.

`COc1cccc(OC)c1C(=O)Oc1cccc2ccc(C)nc12` gave a viability index of 0.706.

On to `N=C1NC(=O)C(=CC=Cc2ccc([N+](=O)[O-])o2)S1`, for which the viability index is 0.0408. The compound `Cc1cccc(NC(=O)C2C3C=CC4(O3)C2C(=O)N(CC2COc3ccccc3O2)C4C(=O)NC2CCCC(C)C2C)c1` (stereo unspecified) returned a viability index of 1.33. `CC(=O)N(C1=C(N2CCCCC2)C(=O)c2ccccc2C1=O)c1cccc(F)c1`: the viability index was found to be 0.833.

The compound `CCOC(=O)c1[nH]nc(C(=O)c2ccccc2)c1-c1ccccc1` yielded a viability index of 1.27. On to `O=C(CN1CCN(C(=O)c2ccccc2)CC1)Nc1ccc(-c2nc3cc(NC(=O)CN4CCN(C(=O)c5ccccc5)CC4)ccc3o2)cc1`, for which the viability index was 0.951. `COc1ccc(C2CC(=O)C3=C(C2)NC(=O)CC3c2ccc([N+](=O)[O-])cc2)cc1OC` (stereo unspecified) registered a viability index of 0.406. To `Cc1[nH]c2ccccc2c1C=Cc1cc[n+](C)cc1` belongs 1.08.

Take `Cc1ccccc1N1C(=O)C2C3c4ccccc4C(C(=O)O)(c4ccccc43)C2C1=O` (stereo unspecified): the viability index turned out to be 0.616. As for `Fc1ccc(CSc2nc3cccnc3[nH]2)cc1`, the viability index was 1.24. Compound `O=C(CN(CCN1CCOCC1)S(=O)(=O)c1ccccn1)N1CCN(C(c2ccccc2)c2ccccc2)CC1` yielded a viability index of 0.637. Consider `Cc1cc([N+](=O)[O-])ccc1-c1ccc(C(=O)Nc2ccc(-c3nc4ccccc4[nH]3)cc2)o1`, for which the viability index is 0.622. In the case of `O=C(Nc1ccc(-c2nc3cc(NC(=O)c4cccs4)ccc3[nH]2)cc1)c1cccs1`, the viability index worked out at 1.05. `O=C1C(Sc2nc[nH]n2)=CC(=NS(=O)(=O)c2cccs2)c2ccccc21` came in with a viability index of 0.707.

`Cc1ccnc(Nc2nc(-c3ccccn3)cs2)c1` registered a viability index of 0.0192.

Turning to `CC(=O)N(C1=C(N2CCCCC2)C(=O)c2ccccc2C1=O)c1ccc(F)cc1`, the viability index was 0.721.

Regarding `CCOC(=O)c1ccc(N(C(=O)Cc2c[nH]c3ccccc23)C(C(=O)NC2CCCCC2)c2cccc(OC)c2OC)cc1` (stereo unspecified), the viability index stood at 0.849.

As for `CC(=O)N(C1=C(N(C)C)C(=O)c2ccccc2C1=O)c1ccc(Cl)c(Cl)c1`, the viability index is 0.257. To `CC(C)CN1C(=O)c2ccccc2C(C(=O)Nc2ccc(C(C)C)cc2)C1c1cccs1` (stereo unspecified) belongs 0.281. For `O=[N+]([O-])c1ccc(N2CCCN(C(=S)Nc3ccc(F)cc3Br)CC2)nc1`, the viability index came to 0.261. The compound `COc1ccc(-c2cc(C3CCN(c4nc(N)c5cc(OC)c(OC)cc5n4)CC3)n[nH]2)cc1OC` displayed a viability index of 1.17. Consider `CCOC(=O)C1=C(C)NC2=C(C(=O)CC(c3ccc(Cl)cc3)C2)C1c1ccc(Br)cc1` (stereo unspecified), for which the viability index stood at 0.725. Consider `CCn1c(CSc2nc(C)cc(C)n2)nnc1SCC(N)=O`, for which the viability index turned out to be 1.13. `O=C(CSc1nc2ccccc2c(=O)n1CCCN1CCOCC1)Nc1cccc(S(=O)(=O)N2CCCCCC2)c1` registered a viability index of 0.969. Next, `COc1ccc(-c2c[n+](CC(=O)c3cccc(OC)c3)c3n2CCC3)cc1`: 0.74.

The values are drawn from the supplement of paper PMC4723716.
